Hit rate of the full screen: of about 360,000 compounds, about 7,500 (2.1%) were called active. Inconclusive results (about 8%) are left out. The list comes from a sample in which actives are over-represented; it also holds similar structures and randomly drawn compounds. Unmarked numbers belong to inactive results. Calls come from the whole dose curve; as a rule, active = well fitted cell-killing curve with a large enough effect; inconclusive = small, poorly fitted or top-dose-only effect, or effect the other way, or another doubt; inactive = no such curve, though single readings can be large or run the other way.

These results are taken from PubChem BioAssay AID686971 (National Center for Advancing Translational Sciences (NCATS), 2013).
Potency is the fitted concentration of half-maximal effect.

The nature of this test: qHTS for induction of synthetic lethality in tumor cells producing 2HG: qHTS for the HT-1080-IDH1KD cell line. As to conditions: HT-1080 IDH1 knockdown viability, ATP luminescence, 48 h; series mostly up to 46.1 µM; activity, negative = toxicity: at the top concentration. An excerpt: Unbiased genomic sequencing for 22 glioma genomes found recurrent mutation of IDH1 on chromosome 2q33, a gene encoding the cytosolic isoform of IIDH1 associated with the tri-carboxylic acid cycle (TCA) that catalyzes the oxidative decarboxylation of isocitrate, yielding alpha-ketoglutarate and CO2 via NADP+ to NADPH conversion. Subsequent studies confirmed the recurrent IDH mutations in up to 70% of secondary gliomas and in 10% of AML cases. In addition, the somatic mutation of cancer-associated IDH1 is a point mutation resulting in various amino-acid substituents at Arginine132 (IDH1 R132), a key residue found in the enzyme's active site that when mutated, results in the loss-of-function in metabolizing isocitrate but confers a gain-of-function to produce the oncometabolite 2-hydroxyglutarate (2HG). This in effect defines IDH1 as an oncogene and provides an extraordinary opportunity to discover chemical probes against mutant IDH1 that may translate into much needed new therapies for glioma and AML patients.
This assay aims to perform a synthetic-lethal screen for chemical probes specific for 2HG-producing tumor cells using matched paired cell lines (1) HT-1080-NT fibrosarcoma cell line that overproduces 2HG and (2) HT-1080-IDH1KD cell line which has IDH1 expression knocked-down. Desirable compounds are toxic to the NT fibrosarcoma cell line but not to the IDH1KD cell line. The data in this AID corresponds to the results of the qHTS against the HT-1080 IDH1KD cell line.
[1] Dang L, Jin S, Su SM. IDH mutations in glioma and acute myeloid leukemia. Trends of Mol Med. 2010; 16(9): 387-97.
[2] Dang L et al. Cancer-associated IDH1 mutations produce 2-hydroxyglutarate. Nature. 2010; 465(7300):966.
Molecular Libraries Probe Production Centers Network [MLPCN]
NIH Chemical Genomics Center [NCGC]
Assay Submitter (PI): Lenny Dang Ph.D., Agios Pharmaceuticals
Suspensions of trypsinized HT-1080-IDH1KD cells were dispensed into white, tissue culture-treated, solid 1536-well plates at 5uL/well (750 cells/well final concentration) in RPMI medium supplemented with 5% FBS. Plates were incubated at 37 degrees C for 2 hours, after which 23 nL of compounds or DMSO were delivered to each well using a pin tool. Plates were then incubated at 37 degrees C for an additional 48 hours. CellTiter-Glo viability reagent (Promega) was dispensed into wells (2.5uL/well) and incubated at room temperature for 10 minutes. The plates were measured on a PerkinElmer ViewLux plate reader for luminescent signal (clear filter, 1 sec exp.). DMSO-treated control wells and media-only (no cells) control wells were used to normalize %Activity of identified toxic compounds; DMSO-treated wells corresponded to 0%Activity (100% viability), while media-only controls were used to normalize 100%Activity (0% viability). To minimize variability between cell lines, both HT-1080-NT and HT-1080-IDH1KD lines were dispensed and treated with identical compound series in single batches.
Concentration-response curves were fitted to the signals arising from the resulting luminescence. The concentration-effect curves were then classified based on curve quality (r2), response magnitude and degree of measured activity, and compounds were subsequently categorized based on their curve class.
On to `Cc1[nH]c2ccccc2c1C(=O)COC(=O)c1c(-c2ccccc2)noc1C`, for which the Potency is 23.1 µM (active).

For the compound `O=C(CC[C@H]1O[C@@H](n2ccc(=O)[nH]c2=O)[C@H](O)[C@@H]1O)N[C@H](Cc1ccccc1)C(=O)NCCCN1CCCC1=O`, the “activity, negative = toxicity” value was -0.192%.

On to `C/C(CC1CC(C)(C)OC1=O)=N/Nc1nc(-c2ccccc2)cs1` (stereo not drawn), for which the “activity, negative = toxicity” value was -19.8%.

In the case of `Cc1ccccc1C(=O)Nc1ccc(N2CCCCCC2)cc1`, the Potency was 14.6 µM (active).

For the compound `Cc1cccc(NC(=O)c2nc[nH]c2C(=O)NCC(=O)OCc2ccccc2)c1`, the “activity, negative = toxicity” value was 6.4%.

For `O=Cc1cn(CCOc2ccc(F)cc2)c2ccccc12`, the “activity, negative = toxicity” value was -3.73%.

For `O=C(O)C1CCCN1c1nc(Cl)ccc1[N+](=O)[O-]` (stereo not drawn), the “activity, negative = toxicity” value was -0.181%.

Regarding `COc1ccc(CN2C(=O)C(CC(=O)NCc3cccc4ccccc34)CC(C(=O)N3CCOCC3)=C2C)cc1` (stereo not drawn), the “activity, negative = toxicity” value was -0.0224%.

For the compound `CCOC(=O)C1(C)CCCN(C(=O)c2cccc(Cl)c2)C1` (stereo not drawn), the “activity, negative = toxicity” value is 4.06%.

Consider `COc1ccc(CNc2nc(NCc3ccc(OC)cc3)c3ncn(C4CCCC4)c3n2)cc1`, for which the Potency is 4.61 µM (active).

With `COc1ccccc1N1CCN(C(=O)c2cc(=O)c3cc(C)cc(C)c3o2)CC1`, the Potency is 0.0103 µM (active).

On to `O=C(NCc1ccc2c(c1)OCO2)c1cc(F)c(F)cc1Cl`, for which the “activity, negative = toxicity” value is 11.4%.

With `O=C(OCC(=O)N1CCCCCC1)c1cccc(Cl)c1Cl`, the “activity, negative = toxicity” value was 16.8%.

Turning to `COc1cccc(C(=O)Nc2nnc(S(=O)(=O)N3CCCCC3)s2)c1`, the “activity, negative = toxicity” value is -13%.

With `Cc1cc(C)c2cc(C#N)c(N3CCNCC3)nc2c1`, the “activity, negative = toxicity” value is 1.86%.

Take `Cc1cc(C)cc(C(=O)NCCN2CCOCC2)c1`: the “activity, negative = toxicity” value was 2.86%.

In the case of `CC(=O)Nc1ccc(SCC(=O)NC(=O)c2ccc(Cl)cc2)cc1`, the “activity, negative = toxicity” value was -1.03%.

In the case of `Cc1ccc(C(=O)N/N=C/c2cccc3ccccc23)cn1`, the “activity, negative = toxicity” value was 6.84%.

As to `O=C(NCc1cccnc1)c1cc(C2CCCN(C(=O)C3CCCCC3)C2)on1` (stereo not drawn), the “activity, negative = toxicity” value is 0.399%.

For the compound `N#C/C=C(/c1ccc(F)cc1)N1CCOCC1`, the “activity, negative = toxicity” value was 13%.

Turning to `O=C(N/N=C/c1ccc(Cl)cc1)c1nc2ccc([N+](=O)[O-])cc2c(=O)[nH]1`, the “activity, negative = toxicity” value was 9.48%.

Take `O=C(Nc1cccc(C(=O)O)c1)/C(=C\c1ccccc1)NC(=O)c1ccc(Br)o1`: the “activity, negative = toxicity” value is 2.12%.

Regarding `CC(OC(=O)c1cccc(S(=O)(=O)N2CCOCC2)c1)C(=O)NCC1CCCCC1` (stereo not drawn), the “activity, negative = toxicity” value was 7.1%.

As to `CC1(C(=O)Nc2cccc3cccnc23)CCN1C(=O)CCC1CCCC1` (stereo not drawn), the “activity, negative = toxicity” value is -9.67%.

With `CCN1CCN(C(=O)CSc2ccc(C)cc2)CC1`, the “activity, negative = toxicity” value was 3.16%.

For `COc1cccc(C(=O)Nc2ccc(N3CCN(C(=O)c4ccco4)CC3)cc2)c1`, the Potency was 11.6 µM (active).

Take `CCCNC(=O)c1cc(C2CCCCN2C(=O)OC)on1` (stereo not drawn): the “activity, negative = toxicity” value is 19.5%.

For `CCCCN1C(=O)C(CC(=O)NC(c2ccccc2)c2ccccc2)CC(C(=O)N2CCOCC2)=C1C` (stereo not drawn), the “activity, negative = toxicity” value is 0.317%.

Regarding `CN(NC(=O)c1ccccc1F)c1nc(C(F)(F)F)nc2ccccc12`, the Potency was 0.206 µM (active).

On to `CCOC(=O)NC(=O)/C(C#N)=C\c1ccccc1`, for which the “activity, negative = toxicity” value was 1.01%.

With `CC(C)c1ccc(CC(=O)N2CCC2(C)C(=O)NS(=O)(=O)c2ccc(C(C)(C)C)cc2)cc1` (stereo not drawn), the “activity, negative = toxicity” value was 6.81%.

Take `CCN1C(=O)[C@H]2[C@@H](c3ccc(C(F)(F)F)cc3)N[C@]3(CCCN(Cc4ccc(Br)cc4)C3=O)[C@H]2C1=O`: the “activity, negative = toxicity” value was -12.4%.

`Cc1[nH]n(-c2ccc(Cl)cc2)c(=O)c1/C=N/n1c(C)nc2ccccc2c1=O`: the Potency was 16.4 µM (active).

With `Cc1ccc(NC(=O)c2cccs2)cc1S(=O)(=O)N(C)C`, the “activity, negative = toxicity” value is 11.2%.

On to `C[C@H](CO)N1C[C@H](C)[C@@H](CN(C)S(=O)(=O)c2ccc(F)cc2)OCc2cnnn2CCCC1=O`, for which the “activity, negative = toxicity” value was 0.103%.

`COc1ccc2c(c1)c(=Cc1ccc(N(C)C)cc1)c1cc(-c3ccccc3)[n+](C)n12`: the Potency is 5.17 µM (active).

Turning to `CCOC(=O)C1=CCC2C(=O)N(Cc3ccccc3)C(=O)C12` (stereo not drawn), the “activity, negative = toxicity” value is 16.5%.

Regarding `CCOC(=O)C1CCCN(C(=O)c2ccc(C)c(F)c2)CC1` (stereo not drawn), the “activity, negative = toxicity” value was 1.99%.

Consider `C=C1c2c(Cl)ccc(O)c2C(O)=C2C(=O)[C@]3(O)C(O)=C(C(N)=O)C(=O)[C@@H](N(C)C)[C@@H]3[C@@H](O)C12` (stereo partly drawn), for which the Potency is 18.4 µM (active).

Regarding `Cc1cc(N)n2nc(-c3ccc(C(C)(C)C)cc3)cc2n1`, the Potency is 20.6 µM (active).

As for `COc1ccc(NC(=O)c2nc(-n3nc(C)cc3C)ccc2Cl)cc1Cl`, the “activity, negative = toxicity” value is 4.15%.

`O=C(N/N=C/c1ccccc1O)C1CCCC1`: the Potency is 23.1 µM (active).

Consider `C/C(=N/NC(=O)CCc1ccccc1)c1ccco1`, for which the “activity, negative = toxicity” value was -0.746%.

For `O=C(CNC(=O)c1cccs1)N/N=C/c1cccc(Br)c1`, the “activity, negative = toxicity” value was 16.4%.

Turning to `C/C(COc1ccccc1)=N\NC(=O)c1nnn(-c2nonc2N)c1-c1ccc(C)cc1`, the “activity, negative = toxicity” value was -8.96%.

Consider `CCCCNC(=O)C[C@@H]1C[C@@]2(C(=O)OC)CC(C)(C)CC=C2N(Cc2ccco2)C1=O`, for which the “activity, negative = toxicity” value is 4.93%.

As to `Cc1cccc(-n2ncc(Cl)c(Cl)c2=O)c1`, the Potency was 20.6 µM (active).

As to `CCNC(=O)c1cc2c(c(-c3cccc(-c4cncnc4)c3)n1)[C@H](CCO)N(C(C)=O)C2`, the “activity, negative = toxicity” value is 12.5%.
